HT1080NT lethal = kills 2HG-producing HT-1080-NT fibrosarcoma cells. HT-1080-NT fibrosarcoma viability, CellTiter-Glo ATP luminescence, 48 h. Potency, µM (series often up to 46.1 µM), inactives show top-dose activity, negative = less viability, usual class: cytotoxic. actives 1.6% (n = 360,000). AID 686970;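 note: NT is the 2HG producing partner of a matched IDH1 knockdown line; 0% = DMSO-treated cells and -100% = media-only wells without cells; nearly all actives have a fitted effect of over 55% in size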
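Read-out is CellTiter-Glo luminescence after 10 minutes at room temperature, following 48 hours' compound treatment of HT-1080-NT cells (750 cells/well, RPMI, 5% FBS, 37 degrees C).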
HepG2 viability = HepG2 cytotoxicity, counter-screen for TGF-b inhibitors; HepG2 CAGA-GFP viability, ATP luminescence, 18 h; Potency, µM (doses to about 46.1 µM), for inactives: at the highest dose activity change, negative = cytotoxicity, usual class: cytotoxic; actives 0.76% (n = 410,000); AID 588856
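HepG2 CAGA-GFP cells (1000/well, DMEM with 1% FBS) received compound, then TGF-beta at 500 pg/mL final, and were incubated 18 hours at 37 degrees C. Viability was read by CellTiter-Glo luminescence. Media-only wells were set as complete cell-killing and DMSO as no toxicity.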
HT1080 IDH1KD tx = kills HT-1080 cells with IDH1 knockdown | actives 2% (n = 360,000) | HT-1080 IDH1 knockdown viability, ATP luminescence, 48 h | Potency, µM (titrated, usually from 46.1 µM), for inactives: at the highest dose activity, negative = toxicity, hits mostly cytotoxic;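 note: 0% = DMSO wells and -100% = cell-free medium wells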
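CellTiter-Glo luminescence after 48 h compound exposure at 37 degrees C of IDH1-knockdown HT-1080 cells in 5% FBS RPMI. %Activity scaled between DMSO wells and cell-free media wells, with curves fitted and assigned curve classes.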
TDP1 cell CPT = DT40-hTDP1 cell growth loss with CPT | chicken DT40 Tdp1-/-;hTDP1 cells + 20 nM CPT, ATP luminescence, 48 h | Potency, µM (titrated, usually from 46.2 µM), for inactives: at the top dose activity change, negative = growth inhibition, usual class: inhibitors | actives 12% (n = 420,000) | AID 686979; note: % is set by controls: 0 for no effect and ±100 for the full control effect; nearly all actives have a fitted effect of over 55% in size
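Chicken DT40 Tdp1-/- cells stably complemented with human TDP1 were seeded at 400 cells/well in medium containing 20 nM camptothecin, exposed to pin-transferred compounds, and grown at 37 °C for at least 48 hr. Viability was read as ATP luminescence.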
TGFb SMAD3 inh = TGF-b pathway inhibition; actives 1.2% (n = 410,000); HepG2 CAGA-GFP TGF-b/SMAD3 reporter, GFP fluorescence, 18 h; TGF-beta stimulated, 500 pg/mL final; Potency, µM (top dose mostly 46.1 µM), without a hit: at the highest dose activity, negative = inhibition, hits mostly inhibitors; note: % is set by controls: 0 for no effect and ±100 for the full control effect; nearly all actives have a fitted effect of over 65% in size
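Smad-responsive CAGA-GFP expression was quantified in HEPG2 cells exposed to compounds and 500 pg/mL final TGF-beta for 18 h at 37 degrees C; unstimulated wells defined full inhibition.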
DT40 TDP1 no CPT = qHTS for Inhibitors of human tyrosyl-DNA phosphodiesterase 1 (TDP1): qHTS in cells in absence of CPT. DT40 Tdp1-/- hTDP1 cells, no CPT, ATP luminescence, 48 h. Potency, µM (series often up to 46.2 µM), without a hit: at the highest dose activity change, negative = growth inhibition, usual class: inhibitors. actives 15% (n = 420,000); note: % is set by controls: 0 for no effect and ±100 for the full control effect; nearly all actives have a fitted effect of over 55% in size
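Seeded 400 DT40-hTDP1 cells/well (vehicle DMSO, no 20 nM CPT); pinned compounds; ≥48 hr at 37 °C; CellTiter-Glo luminescence as viability measure.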
An asterisk follows results filed as active; ? = inconclusive; . = no result given. Sampled rows, rich in hits. Any-hit rate of the full collection: about 17%. Calls come from the whole dose curve; as a rule, active = well fitted curve in the direction sought with a large enough effect; inconclusive = small, poorly fitted or top-dose-only effect, or another doubt; inactive = no such curve, though single readings can be large; an effect the other way counts as inactive or inconclusive. Potency is the fitted concentration of half-maximal effect.

SMILES	HT1080NT lethal	HepG2 viability	HT1080 IDH1KD tx	TDP1 cell CPT	TGFb SMAD3 inh	DT40 TDP1 no CPT
Cc1ccc(Cl)cc1NC(=O)CSCc1cnn(-c2ccccc2)c1-n1cccc1	.	-35.8%	.	16.4µM*	.	16.4µM*
Cc1ccc(-c2nc(CSc3nc4ccccc4c(=O)n3C)cs2)cc1	8.6%	27.2%	-1.2%	18.4µM*	15.6%	25.9µM*
COc1ccc(NC(=O)/C(C#N)=C\c2ccc(-c3cccc(C(=O)O)c3C)o2)cc1	-18.7%	-12.5%	-19.8%	?	-20.0%	4.61µM*
Cc1cc(C)c(C(=O)CC(=O)c2ccccc2Cl)c(O)c1	-27.6%	-23.4%	?	16.4µM*	?	10.3µM*
CC1CC(C)CN(c2ncc3c(n2)CC(c2ccc(Cl)cc2)CC3=O)C1 (stereo unspecified)	3.4%	-2.9%	1.3%	?	18.5%	8.2µM*
Cn1c(=O)c(CCc2ccccc2)nc2cnc(OCc3ccccc3)nc21	.	.	.	11.6%	.	-7.1%
Oc1ccccc1CNc1cnc2ccccc2c1	-26.2%	-13.9%	-22.0%	23.1µM*	?	23.1µM*
COc1cc(OC)c(OC)cc1CNCc1ccc2c(c1)OCO2	-7.9%	-37.9%	-6.8%	-6.7%	9.9%	?
CC(C)c1cnc2c(c1SCC(=O)NC(C)(C)C)c(=O)n(C)c(=O)n2C	.	2.3%	.	4.5%	0.0%	-18.4%
CCOc1ccc(CNC(=O)c2ccc3c(c2)N(CC)CCS3)cc1	-4.2%	-26.9%	9.6%	?	-7.4%	?
O=C(O)c1cc(O)c2c(c1)[C@@H]([C@H]1c3cc(C(=O)O)cc(O)c3C(=O)c3c(O[C@@H]4O[C@H](CO)[C@@H](O)[C@H](O)[C@H]4O)cccc31)c1cccc(O[C@@H]3O[C@H](CO)[C@@H](O)[C@H](O)[C@H]3O)c1C2=O	-23.0%	-26.6%	-25.5%	6.51µM*	14.1µM*	?
Cc1cc(C)cc(Nc2cc(C(=O)NCCCN(Cc3ccccc3)C(C)C)c3ccccc3n2)c1	.	0.7%	.	3.26µM*	-29.5%	3.26µM*
Cc1ccc(S(=O)(=O)CCC(=O)NCCN2C(=O)S/C(=C/c3ccc(F)cc3)C2=O)cc1	-12.1%	-49.8%	-1.5%	23.1µM*	-18.4%	18.4µM*
O=C(C1CCN(CCc2ccccc2)CC1)N1CCOCC1	-4.5%	-5.3%	-0.5%	3.7%	3.0%	-5.7%
Cn1cc(CN2CCC(C(=O)NC(c3ccc(-c4ccccc4)cc3)c3cnccn3)CC2)c2ccccc21 (stereo unspecified)	5.17µM*	11.2µM*	?	13µM*	?	16.4µM*
CSCCC(NS(=O)(=O)c1ccc2c(c1)oc(=O)n2C)C(=O)N1CCN(c2ccc(F)cc2)CC1 (stereo unspecified)	.	1.8%	.	-6.5%	-7.8%	?
COCC(=O)OC1CCn2c1nc1c2C(=O)C(C)=C(NC(C)=O)C1=O (stereo unspecified)	7.31µM*	-87.4%	4.61µM*	2.59µM*	?	2.31µM*
CCOC1=C2CN(S(=O)(=O)c3ccc(C)cc3)[C@H](c3ccccc3)C[C@@H]2N(S(=O)(=O)c2ccc(C)cc2)[C@H](c2cccc(C)c2)C1	12.0%	-27.8%	10.5%	-6.2%	?	-21.7%
CN(C)c1nc(Cl)nc2c1nc(Cl)n2C1CCCCO1 (stereo unspecified)	10.2%	2.8%	8.8%	2.8%	5.2%	-19.3%
CN1CCc2c(sc(NC(=O)c3cc(Cl)sc3Cl)c2C(N)=O)C1	?	-58.9%	?	?	-25.6%	20.6µM*
CSCC[C@H](NC(=O)[C@H](Cc1ccccc1)n1c(=O)[nH]c2ccccc2c1=O)C(=O)N1CCC[C@H]1C(=O)O	-2.3%	18.7%	4.6%	-0.1%	27.2%	6.6%
CC(=O)c1cccc(NS(=O)(=O)c2ccc3[nH]c4c(c3c2)CCCCC4)c1	.	-90.0%	.	20.6µM*	?	16.4µM*
COc1ccccc1NC(=O)C(=O)N/N=C/c1ccc([N+](=O)[O-])s1	14.5%	-6.8%	0.1%	11.6µM*	-0.3%	?
Cc1cccc(Cn2cnc3c(cnn3C(C)(C)C)c2=O)c1	.	-65.9%	.	.	?	.
O=S(=O)(Nc1ccccc1)c1ccc(-c2csnn2)cc1	-15.0%	-59.6%	-25.1%	?	-11.4%	23.1µM*
SMILES	HT1080NT lethal	HepG2 viability	HT1080 IDH1KD tx	TDP1 cell CPT	TGFb SMAD3 inh	DT40 TDP1 no CPT
Cc1[nH]c2ccccc2c1C(c1c(C)[nH]c2ccccc12)c1c(C)[nH]c2ccccc12	.	-32.3%	.	?	?	?
c1ccc(-c2nc(NCCCN3CCOCC3)c3ccccc3n2)cc1	-0.9%	-31.8%	-14.2%	9.4%	0.6%	?
CCCCN1C(=O)C(CC(=O)NCCCN(C)C)CC(C(=O)N2CCOCC2)=C1C (stereo unspecified)	-2.0%	-6.2%	-1.1%	-11.1%	12.7%	-14.9%
COc1ccc(-c2nnc(SCC(=O)Nc3ccc(C(C)=O)cc3)nc2-c2ccc(OC)cc2)cc1	.	9.2%	.	11.6µM*	15.0%	10.3µM*
Cc1cccc(-c2nnc3sc(-c4ccccc4)nn23)c1	25.4%	-1.3%	28.6%	20µM*	27.3%	12.6µM*
Cc1ccc(O)c(C(=O)CC(=O)c2cccc(F)c2)c1	?	-44.4%	?	2.31µM*	-26.4%	2.59µM*

From PubChem
